From PubChem BioAssay AID1240 (Sanford-Burnham Center for Chemical Genomics, 2008) come the findings set out here.

The whole screen tested about 50,000 compounds, of which about 800 (1.6%) showed an effect of 50% or more. The sample as a whole holds a higher share of strong results than the screen did.

For this assay, the target named is Bcl-2-like protein 10 (Homo sapiens) (UniProt Q9HD36). The assay is described as follows: Phenotype converters, Bcl-B/TR3 peptide binding displacement, primary biochemical FP (AID 1240).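 Also: 0% = Bcl-B with tracer peptide and DMSO and 100% = tracer peptide lacking Bcl-B.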 To be noted: GST-Bcl-B / FITC-TR3 peptide fluorescence polarization; stronger effect = higher value; compound at 3.75 mg/L.
Chain of Bcl-2-like protein 10 (Homo sapiens) (Q9HD36 whole entry, looked up): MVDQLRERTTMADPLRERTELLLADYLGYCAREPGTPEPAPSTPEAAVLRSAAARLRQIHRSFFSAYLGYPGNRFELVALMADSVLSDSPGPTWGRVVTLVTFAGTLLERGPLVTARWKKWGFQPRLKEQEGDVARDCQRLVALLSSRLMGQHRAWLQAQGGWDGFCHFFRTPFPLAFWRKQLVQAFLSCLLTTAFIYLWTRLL
As to `O=C(CN1C(=O)/C(=C/c2cccc(Br)c2)SC1=S)Nc1cccnc1`, the displacement worked out at 9.6%. In the case of `N#Cc1ccccc1N=C1CCCN1Cc1ccccc1` it was 17.4%; in that of `CCc1cc(C)cc(OCCOc2ccccc2/C=C2/SC(=S)N(C)C2=O)c1`, 2.3%. In the case of `O=C1NC(=S)S/C1=C\c1ccc(Oc2ccc([N+](=O)[O-])cn2)cc1` it was 61.8%; in that of `O=C(Nc1c(C(=O)N2CCN(Cc3ccccc3)CC2)cnn1-c1ccccc1)c1cccc(F)c1`, 3%; in that of `CNC(=O)COc1ccc(C23CC4CC(CC(C4)C2)C3)cc1`, 1.4%.

For the compound `CC(C)(C)c1ccc(OCCn2cc(/C=C3/SC(=S)NC3=O)c3ccccc32)cc1`, the displacement is 15.2%.

Consider `Cc1ccc(C(=O)Nc2cccc3ccccc23)o1`, for which the displacement was 16.6%.

For `Cc1ccc(OCC(=O)NCc2ccco2)c(C)c1`, the displacement was -2.9%.

`Cc1cc(C)nc(SCC(=O)Nc2ccc(C)c(NC(=O)CSc3nc(C)cc(C)n3)c2)n1`: the displacement turned out to be 23.5%. Take `O=C(Nc1ccc(OC(F)(F)F)cc1)c1cccc([N+](=O)[O-])c1`: the displacement was -1.6%. For `CC1=C(C(=O)Nc2ccc(C)cc2)C(c2ccc(F)cc2)NC(=S)N1` (stereo unspecified), the displacement was -4.5%.

`COc1ccc(/C=C/C(=O)c2ccc([N+](=O)[O-])cc2)cc1`: the displacement was found to be 105%. Regarding `CC1CC(C)CN(S(=O)(=O)c2ccc(F)cc2)C1` (stereo unspecified), the displacement was -9%.

In the case of `Cn1cc(/C=C/c2nc3ccccc3c(=O)n2Cc2ccccc2)c2ccccc21`, the displacement is 136%. The value for `Cn1c(/C=C/c2cn(C)c3ccccc23)nc2ccccc2c1=O` was 40.9%; that for `O=c1[nH]c(/C=C/c2ccccc2)c([N+](=O)[O-])c(=O)[nH]1` was 18.1%; that for `O=C(/C=C/c1ccc(-c2ccc(Cl)cc2)o1)c1ccccc1` was 41.8%. The value for `O=C1c2[nH]nc(-c3ccccc3)c2C(c2ccccc2F)N1c1ccccc1` (stereo unspecified) was -3.9%.

As to `CS(=O)(=O)N(Cc1ccc(C(=O)Nc2ccc(CC#N)cc2)cc1)c1ccccc1`, the displacement worked out at -7%. In the case of `CC(=O)c1c(C(=O)O)cccc1C(=O)O`, the displacement was 4.4%. As for `N#C/C(=C/c1ccc(C#N)cc1)C(=O)Nc1cccc(Br)c1`, the displacement was -8.5%. On to `COC(=O)C1=C(C)N(c2ccc(Br)cc2)/C(=C\c2ccc(OCC(=O)Nc3ccccc3OC)cc2)C1=O`, for which the displacement amounted to 20.3%. The value for `O=C(N=Nc1c(O)[nH]c2ccc([N+](=O)[O-])cc12)c1ccc2c(c1)OCO2` was 75.1%; that for `c1ccc2nc(NCc3ccncc3)ccc2c1` was -8.8%. The value for `COc1cc(/C=C(\C#N)c2nc(-c3ccc(-c4ccccc4)cc3)cs2)ccc1O` was 112%; that for `COc1ccc(N2C(=O)NC(=O)/C(=C/c3cn(CCOc4ccccc4OC)c4ccccc34)C2=O)cc1` was 87.6%; that for `N#Cc1c(N)sc2c1CCN(Cc1ccccc1)C2` was 3.4%.

Regarding `COc1ccc(C2=NN(C(=O)CCC(=O)O)C(c3ccccc3F)C2)cc1` (stereo unspecified), the displacement is 12.3%. For `COc1ccc(N2C(=O)/C(=C/c3cn(Cc4ccccc4)c4ccccc34)C(=O)NC2=S)cc1`, the displacement is 25%.

Consider `COc1cc(/C=C/c2[nH]c(=O)[nH]c(=O)c2[N+](=O)[O-])cc(Br)c1OCc1ccccc1`, for which the displacement is 15.6%.
